CYP2C19 act – increases human CYP2C19 enzyme activity | P33261 | recombinant CYP2C19, luciferin-H EGE luminescence; stronger effect = higher value; 0 = fully inhibited enzyme, 1 = untreated enzyme | activation factor at 5 µM | 96,000 tested, under 10 active | AID 1025;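 active = activation factor of at least 2 at 5 µM in the primary screen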
CYP2C19 inh – blocks human cytochrome P450 2C19 | CYP2C19 Supersomes, luciferin-H EGE luminescence, 30 min | P33261 | AID 778 | inhibition, % at 5 µM | actives 21% (n = 96,000);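 active = CYP2C19 inhibition above a set limit at 5 µM in the primary screen, cut at about 50% in these data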
CYP2C9 act – increases human cytochrome P450 2C9 activity. recombinant CYP2C9, luciferin-H conversion, luminescence; stronger effect = higher value; factor 1 = untreated enzyme, 0 = blocked. activation factor at 5 µM. actives 1.4% (n = 96,000). AID 1024;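 active = activation factor of 2 or more for CYP2C9 at a 5 µM dose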
Target sequence (P11712 whole entry, looked up): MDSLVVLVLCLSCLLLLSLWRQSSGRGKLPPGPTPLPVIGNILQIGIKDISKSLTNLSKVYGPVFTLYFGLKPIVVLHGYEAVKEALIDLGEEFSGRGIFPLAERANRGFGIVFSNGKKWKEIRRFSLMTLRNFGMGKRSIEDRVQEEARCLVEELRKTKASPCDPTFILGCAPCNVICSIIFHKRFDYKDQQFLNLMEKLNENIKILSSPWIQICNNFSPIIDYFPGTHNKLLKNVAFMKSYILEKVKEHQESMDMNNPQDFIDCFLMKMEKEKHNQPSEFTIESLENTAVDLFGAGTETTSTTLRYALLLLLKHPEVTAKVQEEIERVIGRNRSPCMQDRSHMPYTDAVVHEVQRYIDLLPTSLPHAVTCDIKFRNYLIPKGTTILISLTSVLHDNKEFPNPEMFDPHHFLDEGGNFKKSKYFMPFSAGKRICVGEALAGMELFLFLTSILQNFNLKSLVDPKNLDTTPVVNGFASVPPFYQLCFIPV
CYP2C9 inhib – inhibitors of human CYP2C9; P11712; CYP2C9 Supersomes, luciferin-H conversion, luminescence; inhibition, % at 5 µM; actives 20% (n = 96,000); AID 777;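 active = blocking of liver enzyme CYP2C9 beyond about 50% at 5 µM, limit read from the data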
Numbers stand for hits. Hits are enriched below; roughly 31% of the tested compounds scored in any of these assays.

How did CCCc1[nH]nc2c1C(c1ccccc1OCC)C(C#N)=C(N)O2 (stereo not drawn) do in these assays?
CYP2C19 act: inactive; CYP2C19 inh: inactive; CYP2C9 act: inactive; CYP2C9 inhib: inactive

What do the screens show for `O=C(c1c(F)c(F)c(F)c(F)c1F)N1CCN(c2cccc(C(F)(F)F)c2)CC1`?
CYP2C19 act: inactive; CYP2C19 inh: inactive; CYP2C9 act: inactive; CYP2C9 inhib: inactive

How did Cc1cc(C)n(C(=O)CN2C(=O)COc3ccccc32)n1 do in these assays?
CYP2C19 act: inactive; CYP2C19 inh: 80.0; CYP2C9 act: inactive; CYP2C9 inhib: 56.9

What do the screens show for `Cc1cccc(NC(=S)N2CCN(Cc3ccc4c(c3)OCO4)CC2)c1C`?
CYP2C19 act: inactive; CYP2C19 inh: inactive; CYP2C9 act: inactive; CYP2C9 inhib: inactive

What do the screens show for `Cc1ccc(S(=O)(=O)N2CCC(C(=O)Nc3ccccc3N3CCCCC3)CC2)cc1`?
CYP2C19 act: inactive; CYP2C19 inh: 80; CYP2C9 act: inactive; CYP2C9 inhib: 87

What do the screens show for `O=c1cc(-c2ccccc2)[nH]c2nc3ccccc3n12`?
CYP2C19 act: inactive; CYP2C19 inh: 61; CYP2C9 act: inactive; CYP2C9 inhib: 76

How did c1ccc(-c2cc(N3CCCCC3)ncn2)cc1 do in these assays?
CYP2C19 act: inactive; CYP2C19 inh: 87; CYP2C9 act: inactive; CYP2C9 inhib: inactive

Results for Cc1ccc(C)c(NS(=O)(=O)c2ccc(OCC(=O)NCc3ccco3)cc2)c1 ?
CYP2C19 act: inactive; CYP2C19 inh: inactive; CYP2C9 act: inactive; CYP2C9 inhib: inactive

What do the screens show for `Cc1noc(C)c1Cn1nc(C(=O)O)c2ccccc2c1=O`?
CYP2C19 act: inactive; CYP2C19 inh: inactive; CYP2C9 act: inactive; CYP2C9 inhib: 80.5

How did CCOCCCNCc1ccc(OC)cc1 do in these assays?
CYP2C19 act: inactive; CYP2C19 inh: inactive; CYP2C9 act: inactive; CYP2C9 inhib: inactive

How did Nc1nc2c(s1)CCc1c-2cnn1-c1ccccc1 do in these assays?
CYP2C19 act: inactive; CYP2C19 inh: 52.8; CYP2C9 act: inactive; CYP2C9 inhib: inactive

How did CCOC(=O)N1CCC(Nc2c(-c3ccccc3)c(=O)c2=O)CC1 do in these assays?
CYP2C19 act: inactive; CYP2C19 inh: inactive; CYP2C9 act: inactive; CYP2C9 inhib: inactive

Results for Clc1ccc(OCCCCSc2ncccn2)cc1 ?
CYP2C19 act: inactive; CYP2C19 inh: inactive; CYP2C9 act: inactive; CYP2C9 inhib: inactive

Results for CCCCOC(=O)Nc1nc(CC(=O)OCC)cs1 ?
CYP2C19 act: inactive; CYP2C19 inh: 91.3; CYP2C9 act: inactive; CYP2C9 inhib: 82.0

What do the screens show for `Fc1cccc(F)c1CSc1nc2ccccc2[nH]1`?
CYP2C19 act: inactive; CYP2C19 inh: 54; CYP2C9 act: inactive; CYP2C9 inhib: inactive

Results for O=C(COC(=O)c1cccc(S(=O)(=O)N2CCOCC2)c1)Nc1ccc2c(c1)OCO2 ?
CYP2C19 act: inactive; CYP2C19 inh: 70.3; CYP2C9 act: inactive; CYP2C9 inhib: 60.7

How did CCc1ccc(S(=O)(=O)NCCc2csc(-c3ccccc3)n2)s1 do in these assays?
CYP2C19 act: inactive; CYP2C19 inh: 92.7; CYP2C9 act: inactive; CYP2C9 inhib: 74.2

Results for CCCc1nc2ccccc2c(C(=O)OCC(=O)Nc2ccc(S(=O)(=O)N3CCOCC3)cc2)c1CC ?
CYP2C19 act: inactive; CYP2C19 inh: inactive; CYP2C9 act: inactive; CYP2C9 inhib: 76

How did Cc1noc(C)c1C(=O)Nc1ccccc1-c1ccccc1 do in these assays?
CYP2C19 act: inactive; CYP2C19 inh: inactive; CYP2C9 act: inactive; CYP2C9 inhib: inactive

What do the screens show for `O=C(NCC1CCCCC1)C1CCCN(C(=O)NC2CCCCC2)C1` (stereo not drawn)?
CYP2C19 act: inactive; CYP2C19 inh: inactive; CYP2C9 act: inactive; CYP2C9 inhib: inactive

Results for Cc1ccc(C(=O)NNC(=O)Cc2ccccc2)cc1 ?
CYP2C19 act: inactive; CYP2C19 inh: inactive; CYP2C9 act: inactive; CYP2C9 inhib: inactive

Results for O=C(COc1ccccc1)Nc1ccccc1N1CCN(c2ccc(F)cc2)CC1 ?
CYP2C19 act: inactive; CYP2C19 inh: inactive; CYP2C9 act: inactive; CYP2C9 inhib: inactive

What do the screens show for `CCOC(=O)c1cccc(NC(=O)CSc2nnc(-c3cccnc3)n2C)c1`?
CYP2C19 act: inactive; CYP2C19 inh: inactive; CYP2C9 act: inactive; CYP2C9 inhib: inactive

How did CC1=CC(C)(C)N(C(=O)CSc2nnc(C)s2)c2ccc(C)cc21 do in these assays?
CYP2C19 act: inactive; CYP2C19 inh: inactive; CYP2C9 act: inactive; CYP2C9 inhib: inactive

How did CCN(CC)CCCNC(=O)c1ccccc1C do in these assays?
CYP2C19 act: inactive; CYP2C19 inh: inactive; CYP2C9 act: inactive; CYP2C9 inhib: inactive

What do the screens show for `CCCCNC(=O)CC1Nc2ccccc2NC1=O` (stereo not drawn)?
CYP2C19 act: inactive; CYP2C19 inh: inactive; CYP2C9 act: inactive; CYP2C9 inhib: inactive

Results for Cc1nn(Cc2cccc(F)c2)c(C)c1NC(=O)c1c([N+](=O)[O-])c(C)nn1C ?
CYP2C19 act: inactive; CYP2C19 inh: 76; CYP2C9 act: inactive; CYP2C9 inhib: 62

What do the screens show for `COc1cc2c(cc1NC(=S)Nc1cccc3ccccc13)oc1ccccc12`?
CYP2C19 act: inactive; CYP2C19 inh: inactive; CYP2C9 act: inactive; CYP2C9 inhib: inactive

Results for COc1ccc(C(=O)N/C(=C/c2cccs2)C(=O)NCCCn2ccnc2)cc1OC ?
CYP2C19 act: inactive; CYP2C19 inh: inactive; CYP2C9 act: inactive; CYP2C9 inhib: inactive

How did Cc1cc(C)c(OCCCCCNCCO)c(C)c1 do in these assays?
CYP2C19 act: inactive; CYP2C19 inh: inactive; CYP2C9 act: inactive; CYP2C9 inhib: 86.9

Results for CC(=O)N(CCc1ccccc1C)Cc1cc2cc3c(cc2[nH]c1=O)OCO3 ?
CYP2C19 act: inactive; CYP2C19 inh: 75; CYP2C9 act: inactive; CYP2C9 inhib: 54

What do the screens show for `Cn1ncc2nc[nH]c(=O)c21`?
CYP2C19 act: inactive; CYP2C19 inh: 50; CYP2C9 act: inactive; CYP2C9 inhib: inactive

How did CCS(=O)(=O)NCCc1csc(-c2cccnc2)n1 do in these assays?
CYP2C19 act: inactive; CYP2C19 inh: inactive; CYP2C9 act: inactive; CYP2C9 inhib: inactive

How did CCOc1ccc(C2SCC(=O)N2c2c(C)n(C)n(-c3ccccc3)c2=O)cc1 (stereo not drawn) do in these assays?
CYP2C19 act: inactive; CYP2C19 inh: 66.8; CYP2C9 act: inactive; CYP2C9 inhib: 70.7

Results for CC1(C)CC(=O)C=C(NCCN2CCN(C(=O)Nc3ccccc3)CC2)C1 ?
CYP2C19 act: inactive; CYP2C19 inh: inactive; CYP2C9 act: inactive; CYP2C9 inhib: inactive

What do the screens show for `COCCCN1C(=O)c2ccc(C(=O)O)cc2C1=O`?
CYP2C19 act: inactive; CYP2C19 inh: inactive; CYP2C9 act: inactive; CYP2C9 inhib: inactive

What do the screens show for `CCOC(=O)c1sc2nccc(N(C)C)c2c1N=CNOCc1c(F)cccc1Cl`?
CYP2C19 act: inactive; CYP2C19 inh: 76.8; CYP2C9 act: inactive; CYP2C9 inhib: 91.5

Results for C=CCn1c(C)cc(C(=O)CSc2ccc(NC(C)=O)cc2)c1C ?
CYP2C19 act: inactive; CYP2C19 inh: 90.7; CYP2C9 act: inactive; CYP2C9 inhib: inactive

What do the screens show for `C=CCn1c(Cc2ccc(OC)cc2)nnc1SCC(=O)NCCc1ccccc1`?
CYP2C19 act: inactive; CYP2C19 inh: inactive; CYP2C9 act: inactive; CYP2C9 inhib: inactive
